# Out of some 310,000 compounds screened, about 14,000 (4.5%) showed an effect of 50% or more. The effect is printed as a negative number. This excerpt belongs to a sample that is enriched for strong results.
# Biological target: human ether-à-go-go-related gene (hERG) potassium channel (human, UniProt Q12809)
# Test: primary screen, population patch clamp on CHO cells stably expressing hERG; higher = less effect of the substance
# 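Also: peak tail current of the secondary pulse compared with the same well before compound.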
# human ether-à-go-go-related gene (hERG) potassium channel, sequence (Q12809 whole entry, looked up): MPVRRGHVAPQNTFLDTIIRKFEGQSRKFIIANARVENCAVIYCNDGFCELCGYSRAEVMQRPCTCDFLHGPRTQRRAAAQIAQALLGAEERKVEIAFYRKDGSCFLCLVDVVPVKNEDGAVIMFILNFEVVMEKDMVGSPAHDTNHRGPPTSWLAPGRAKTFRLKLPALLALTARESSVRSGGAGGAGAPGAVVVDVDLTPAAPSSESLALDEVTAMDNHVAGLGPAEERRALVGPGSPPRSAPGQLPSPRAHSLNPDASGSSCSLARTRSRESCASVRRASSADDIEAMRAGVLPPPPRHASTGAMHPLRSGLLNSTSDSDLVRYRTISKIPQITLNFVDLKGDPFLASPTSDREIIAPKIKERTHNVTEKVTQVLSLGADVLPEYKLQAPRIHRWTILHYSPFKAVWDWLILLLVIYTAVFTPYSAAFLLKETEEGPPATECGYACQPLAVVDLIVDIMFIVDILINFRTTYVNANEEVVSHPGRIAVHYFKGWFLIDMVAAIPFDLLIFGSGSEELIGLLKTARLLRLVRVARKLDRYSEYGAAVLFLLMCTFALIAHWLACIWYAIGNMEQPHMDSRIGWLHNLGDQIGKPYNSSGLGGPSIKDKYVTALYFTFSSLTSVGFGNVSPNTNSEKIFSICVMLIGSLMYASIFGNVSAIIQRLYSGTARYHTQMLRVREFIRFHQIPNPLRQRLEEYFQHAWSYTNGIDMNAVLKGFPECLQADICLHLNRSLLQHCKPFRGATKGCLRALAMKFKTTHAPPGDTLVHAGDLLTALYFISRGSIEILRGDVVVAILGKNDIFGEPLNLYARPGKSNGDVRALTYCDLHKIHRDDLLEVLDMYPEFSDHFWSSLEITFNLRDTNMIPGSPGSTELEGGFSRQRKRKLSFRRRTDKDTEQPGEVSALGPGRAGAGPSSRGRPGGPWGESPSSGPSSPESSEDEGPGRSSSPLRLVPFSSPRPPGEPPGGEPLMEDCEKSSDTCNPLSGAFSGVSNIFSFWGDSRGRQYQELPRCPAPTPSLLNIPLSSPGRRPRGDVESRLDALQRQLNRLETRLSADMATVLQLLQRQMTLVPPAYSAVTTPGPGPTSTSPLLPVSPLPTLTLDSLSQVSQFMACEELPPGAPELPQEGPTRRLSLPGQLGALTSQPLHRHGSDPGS
row,SMILES,"hERG current change (%, negative = inhibition) at 10uM [%]"
1,CCN1CCN(C(=O)COc2ccc3c(c2)C(=O)CC2(CCN(C(C)=O)CC2)O3)CC1,20.5
2,O=C(Nc1cccc(Br)c1)c1cc(=O)c2ccccc2o1,19.4
3,COc1cc(NC(=O)COc2cccc(C)c2C)ccc1NC(=O)c1ccco1,13
4,Cc1cc(C(=O)CSc2nnc(NCc3ccccc3)s2)c(C)n1C,-9.15
5,Cc1ccc(S(=O)(=O)NCCC(=O)OCC(=O)N(C)c2ccccc2)cc1,4.35
6,COc1ccccc1-c1noc(CCC(=O)Nc2ccccc2Cl)n1,-4.71
7,COc1cccc(CNC(=O)C2CCN(S(=O)(=O)c3ccccc3)CC2)c1,-36
8,COc1ccccc1N1CCN(CCN2C(=O)C3CCCCN3C2=O)CC1 (stereo not drawn),4.39
9,O=C(CN1CCN(c2ccccn2)CC1)Nc1ccc(F)c(F)c1,-27.6
10,CC1(OC(=O)CCc2ccccc2)C(=O)C=C2C=C(c3ccc(C#N)cc3)N(CCc3c[nH]c4ccccc34)C=C2C1=O (stereo not drawn),-7.98
11,O=C(NCCCN1CCCCCC1)C1CC(=O)N(C2CCCC2)C1 (stereo not drawn),5.99
12,Cn1c(SCC(=O)N2CCCC2)nc2cccnc21,16.9
13,O=C(Nc1nc2ccc(S(=O)(=O)N3CCCC3)cc2s1)c1ccco1,11.5
14,O=C(OCC(=O)N1CCN(c2ccccc2)CC1)c1cc(Br)ccc1Cl,-25.3
15,COc1ccc(S(=O)(=O)NCC(=O)N(CC(=O)NCc2ccco2)Cc2ccc(F)cc2)cc1,1.94
16,Cc1cc(C)n(CCN(C)C(=O)CCc2nnc(-c3ccc4c(c3)OCO4)o2)n1,-51.7
17,O=c1[nH]c(CN2CCc3ccccc3C2)nc2ccccc12,5.47
18,COc1ccc(-c2c(C)n([O-])c3c([n+]2=O)CCCC3)c(OC)c1,6.26
19,CCC1(c2ccccc2)NC(=S)N(c2ccc(C)cc2)N1 (stereo not drawn),22
20,O=C(NCCCN1CCN(c2ccccc2F)CC1)Nc1ccc(F)cc1,-66.3
21,CC(=O)NS(=O)(=O)c1ccccc1,9.31
22,CN(C)CCCN(C(=O)c1ccc2c(c1)CCCC2)c1nc2ccc(F)cc2s1.Cl,-66.9
23,Cn1c(NC(=O)C[n+]2cc(-c3ccc(F)cc3)n3c2CCC3)cc(=O)n(C)c1=O.[Cl-],1.04
24,COc1ccc(-n2nc(C(=O)NCC(=O)NCCCN3CCOCC3)c3ccccc3c2=O)cc1Cl,-12.6
25,O=C(NCc1ccccc1Cl)C1CCN(S(=O)(=O)c2ccc(-n3cnnn3)cc2)CC1,-27.3
26,Cc1ccc(NC(=O)C2CCN(C(=O)[C@@H]3Cc4ccccc4CN3)CC2)cc1,-67.3
27,O=S(=O)(Nc1ccc2c(c1)nc1n2CCN(Cc2ccccc2)C1)c1ccc(Cl)cc1,-2.38

row,SMILES,"hERG current change (%, negative = inhibition) at 10uM [%]"
1,Cc1c(C(=O)N/N=C/c2ccc(N(C)C)cc2)[nH]c2ccc(Cl)cc12,2.69
2,CC1(OC(=O)CCc2ccccc2)C(=O)C=C2C=C(c3ccc(C#N)cc3)N(CCN3CCOCC3)C=C2C1=O (stereo not drawn),-49.9
3,COc1ccc(CN2CCNC(=O)C2CC(=O)NCC2CCOCC2)c(C)c1C (stereo not drawn),-19.6
4,Cl.c1ccc(Nc2nc(NCC3CCCO3)c3ccccc3n2)cc1 (stereo not drawn),-31.2
5,CC(=O)NC(CC(=O)Nc1nc(C)cs1)c1ccccc1 (stereo not drawn),14.1
6,C#Cc1ccc([C@H]2C=C(C(=O)N3CCN(Cc4ccccc4)CC3)O[C@@H](OCc3ccc(CO)cc3)C2)cc1,-13.3
7,COc1cc(C(C(=O)NC(C)(C)C)N(Cc2ccccc2)C(=O)c2cnccn2)cc(OC)c1OC (stereo not drawn),5.8
8,O=C(NCc1ccco1)c1ccc2c(=O)n(CC3CCCO3)c(=S)[nH]c2c1 (stereo not drawn),-1.68
9,CC1CN(C(=O)CSc2nnc(NC(=O)NC(C)(C)C)s2)CC(C)O1 (stereo not drawn),19
10,COc1cc2cc(CN(CCN3CCOCC3)C(=O)Nc3ccc(F)cc3)c(=O)[nH]c2cc1OC,-28.6
11,O=C1C=C(NCc2ccco2)CC(c2ccc(Cl)cc2)C1 (stereo not drawn),-61.5
12,O=C(O)c1cc(NC(=O)c2cccc(F)c2)cc(NC(=O)c2cccc(F)c2)c1,15.4
13,CC(=O)c1cccc(NC(=O)CCNC(=O)c2ccccc2Cl)c1,11.4
14,Cc1ccc(-n2nc(C(=O)N3CCOCC3)cc2-c2ccc(Cl)cc2)cc1,-83.3
15,CCn1cc(C(=O)N2CCN(c3cccc(C)c3C)CC2)c(=O)c2ccc(C)nc21,-12.9
16,CCSc1cc(C)nc2ncnn12,-0.742
17,Cc1cc(OCc2cc(C(=O)N(C)C3CCOCC3)no2)cc(C)c1Cl,-13.5
18,COc1ccc(N=CC2=C(O)c3ccccc3C2=O)cc1,11.1
19,CC1(OC(=O)CCc2ccccc2)C(=O)C=C2C=C(c3ccc(C#N)cc3)N(Cc3ccco3)C=C2C1=O (stereo not drawn),-38.9
20,Cc1ccc(S(=O)(=O)c2cc3c(=O)n4cccc(C)c4nc3n(CC3CCCO3)c2=N)cc1C (stereo not drawn),2.35
21,COC(=O)c1cc(Cl)cc2c(C)c(C3(O)CCCCC3)[nH]c12,15
22,CCCn1c(N2CCN(Cc3cccc(C)c3)CC2)nc2c1c(=O)[nH]c(=O)n2C,-53
23,Cn1c(=O)cc(OCC(=O)NCCCN2CCN(c3cccc(Cl)c3)CC2)c2ccccc21,-50.8
24,CN(Cc1nc2ccccc2c(=O)[nH]1)Cc1cc(=O)oc2ccc3ccccc3c12,-10.1
25,COc1ccc(NC(=O)c2ccc(-c3ccc([N+](=O)[O-])cc3)o2)cc1OC,-64.9
26,COc1ccccc1CNC(=O)c1cccc(S(=O)(=O)N(C)c2ccccc2)c1,-23.5
27,O=C(COc1cccc([N+](=O)[O-])c1)NN1C(=O)c2ccccc2C1=O,-5.95
